Assay outcomes from PubChem.
Sm TGR inh = qHTS Assay for the Inhibitors of Schistosoma Mansoni Peroxiredoxins. Schistosoma mansoni thioredoxin glutathione reductase (TGR), Q962Y6. purified TGR, DTNB reduction, TNB absorbance 405 nm. Potency, µM (series often up to 114 µM), for inactives: at the highest dose activity change, negative = inhibition, hits mostly inhibitors. hit rate 3% among 360,000. AID 485364, 2010; note: potency is the fitted concentration of half-maximal effect; % is set by controls: 0 for no effect and ±100 for the full control effect; nearly all actives have a fitted effect of over 60% in size
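First, TGR (20 nM dispensed) and NADPH were mixed with compound. Second, a 15 min room-temperature incubation followed. Third, further NADPH and then DTNB were added to start the reaction. Finally, TNB absorbance was monitored kinetically.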
CHX counter = Cycloheximide Counterscreen for Small Molecule Inhibitors of Shiga Toxin; cell reporter, cycloheximide protein synthesis inhibition counterscreen; AID 2314, 2010; hit rate 12% among 300,000; max response, %; in the data active = max response mostly above about 13%, no sharp cut-off; inactive = mostly below about 14%; note: read at 38.3 µM for the half of the compounds with a filed dose; 0% is about no effect
FBPA Giardia inh = qHTS Assay for Inhibitors of Fructose-1,6-bisphosphate Aldolase from Giardia Lamblia | A8B2U2 | purified Giardia FBPA | Potency, µM (doses to about 59.6 µM), for inactives: top-dose activity, negative = inhibition, hits mostly inhibitors | hit rate 0.71% among 290,000 | AID 2451, 2010; note: potency is the fitted concentration of half-maximal effect; % is set by controls: 0 for no effect and ±100 for the full control effect; nearly all actives have a fitted effect of over 55% in size
Target sequence (A8B2U2 whole entry, looked up): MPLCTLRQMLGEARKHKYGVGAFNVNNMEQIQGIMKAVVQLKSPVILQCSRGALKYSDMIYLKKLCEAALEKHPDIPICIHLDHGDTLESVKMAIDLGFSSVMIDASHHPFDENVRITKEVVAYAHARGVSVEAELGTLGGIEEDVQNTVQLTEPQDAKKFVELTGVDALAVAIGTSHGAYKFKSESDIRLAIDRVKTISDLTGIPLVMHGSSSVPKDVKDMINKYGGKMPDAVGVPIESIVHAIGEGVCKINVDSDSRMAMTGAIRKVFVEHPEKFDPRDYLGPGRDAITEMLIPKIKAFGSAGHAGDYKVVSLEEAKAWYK
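Giardia FBPA (40 nM reagent) was preincubated 10 min at RT with compound (up to 57.5 uM final), then substrate plus GAPDH/TPI/NAD/arsenate coupling system with diaphorase/resazurin was added; resorufin fluorescence (525/598 nm) was read after 20 min.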
Shiga inhibitor = A qHTS for Small Molecule Inhibitors of Shiga Toxin | Vero cells, Shiga toxin protein synthesis inhibition reporter | inhibition, % at 38.7 µM | hit rate 9.2% among 290,000; in the data active = inhibition mostly above about 28%, no sharp cut-off; inactive = mostly below about 43%; note: 0% is about no effect
TbPYK inhibitor = qHTS of Trypanosoma Brucei Inhibitors; AID 624173, 2012; TbPYK enzyme, Kinase-Glo Plus ATP luminescence, 45 min; pyruvate kinase (Trypanosoma brucei), Q57TT1; hit rate 0.12% among 410,000; Potency, µM (titrated, usually from 76.8 µM), for the others: top-dose activity, negative = inhibition, actives largely listed as inhibitors; note: potency is the fitted concentration of half-maximal effect; % is set by controls: 0 for no effect and ±100 for the full control effect; nearly all actives have a fitted effect of over 50% in size
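Enzyme and substrate buffer are dispensed first and compound is pin-transferred. ADP at 130 uM final then starts the reaction, which runs 45 min at room temperature. Detection reagent is added for 10 min before luminescence is imaged.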
LmPK inhibitor = qHTS Assay for Inhibitors of Leishmania Mexicana Pyruvate Kinase (LmPK) | AID 1721, 2009 | Potency, µM (titrated, usually from 57.5 µM), for inactives: at the top dose activity change, negative = inhibition, most hits filed as inhibitors | hit rate 0.37% among 290,000 | purified LmPK, Kinase-Glo ATP luminescence, 1 h; note: potency is the fitted concentration of half-maximal effect; % is set by controls: 0 for no effect and ±100 for the full control effect
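Pyruvate kinase activity monitored as ATP production (luciferase luminescence). Conditions: 0.1 nM enzyme, 0.5 mM PEP, 0.1 mM ADP, 1 h, RT; normalized against uninhibited and no-enzyme wells.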
Numbers without * were called inactive; [ ] = another dose, or the depositor's remark. The full list was thinned out, with hits kept by preference. Unless noted, calls come from the whole dose curve; as a rule, active = well fitted curve in the direction sought with a large enough effect; inconclusive = small, poorly fitted or top-dose-only effect, or another doubt; inactive = no such curve, though single readings can be large; an effect the other way counts as inactive or inconclusive.

For Cc1ccc(/C(N)=N/OC(=O)c2ccc3ccccc3c2)cc1 the results were Sm TGR inh -1%, CHX counter 12, Shiga inhibitor 10, TbPYK inhibitor 5% and LmPK inhibitor -12%.
`CC(Sc1ccccn1)C(=O)Nc1ccc(S(N)(=O)=O)cc1` (stereo not given) gave Sm TGR inh 8%, CHX counter 1, FBPA Giardia inh 0%, Shiga inhibitor -1, TbPYK inhibitor 3% and LmPK inhibitor 3%.
For O=C(N/N=C\c1ccccc1O)c1ccccc1O the results were FBPA Giardia inh 12%.
`O=C(COc1ccccc1)NC(=S)N1CCc2ccccc21` gave Sm TGR inh 0%, CHX counter 40*, FBPA Giardia inh -7%, Shiga inhibitor 38*, TbPYK inhibitor -12% and LmPK inhibitor -3%.
`CC(Sc1nc2ccccc2[nH]1)C(=O)Nc1ccccc1F` (stereo not given) gave Sm TGR inh 5%, CHX counter 5, FBPA Giardia inh -8%, Shiga inhibitor 23, TbPYK inhibitor 2% and LmPK inhibitor 1%.
Screening CC(C)c1ccc(NC(=O)c2csnn2)cc1 returned Sm TGR inh 0%, CHX counter 30*, FBPA Giardia inh -9%, Shiga inhibitor 42*, TbPYK inhibitor -2% and LmPK inhibitor -15%.
`CCOC(=O)N1CCN(C(=O)c2nc3ccccc3s2)CC1` gave Sm TGR inh -12%, CHX counter 34*, FBPA Giardia inh 9%, Shiga inhibitor 73*, TbPYK inhibitor 2% and LmPK inhibitor -2%.
`CCCn1c(=O)sc2cc(NC(=O)COc3ccc(Cl)cc3)ccc21` gave Sm TGR inh -11% and TbPYK inhibitor 1%.
For CCOc1ccc2cc(C3CC(c4ccco4)=NN3S(C)(=O)=O)c(=O)[nH]c2c1 (stereo not given) the results were Sm TGR inh 3.2µM*, CHX counter 9, FBPA Giardia inh -12%, Shiga inhibitor 21, TbPYK inhibitor 7% and LmPK inhibitor -1%.
CCCCC(=O)Nc1nc2ccc(C(=O)OC)cc2s1 was read as Sm TGR inh 21%, CHX counter 27*, FBPA Giardia inh 2%, Shiga inhibitor 97*, TbPYK inhibitor -6% and LmPK inhibitor 2%[11.5 µM].
Screening CC[n+]1cccc(-c2nc3ccccc3s2)c1 returned Sm TGR inh -24%, CHX counter 39*, FBPA Giardia inh -1%, Shiga inhibitor 57, TbPYK inhibitor -6% and LmPK inhibitor 1%.
CCCC(=O)Nc1nc2ccc(C(=O)OCC)cc2s1 was read as Sm TGR inh -4%, CHX counter 26*, FBPA Giardia inh 8%, Shiga inhibitor 73*, TbPYK inhibitor -2% and LmPK inhibitor 2%.
Screening Cc1cccc(C)c1OCc1cc(C(=O)N2CCN(C3CCCC3)CC2)no1 returned Sm TGR inh inconclusive, CHX counter 35*, FBPA Giardia inh -5%, Shiga inhibitor 64*, TbPYK inhibitor -8% and LmPK inhibitor 9%.
For O=C1c2cccc3cccc(c23)C(=O)N1CC1CCN(CC(O)COc2ccc3ccccc3c2)CC1 (stereo not given) the results were Sm TGR inh -26%, CHX counter 72*, Shiga inhibitor 128*, TbPYK inhibitor -4% and LmPK inhibitor 2%.
`O=C(COC(=O)c1ccc2ncsc2c1)Nc1cc(Cl)ccc1F` gave Sm TGR inh 11% and TbPYK inhibitor -12%.
For COc1ccc(C)cc1Nc1cc(C)nc(C)n1 the results were Sm TGR inh -2% and TbPYK inhibitor 6%.
Screening CN(Cc1cnn(C)c1)Cc1nc(-c2ccc(Cl)cc2)no1 returned Sm TGR inh -16%, CHX counter 16*, FBPA Giardia inh -2%, Shiga inhibitor 41, TbPYK inhibitor 1% and LmPK inhibitor 7%.
Screening CC(C)CCn1c(O)c(N=NC(=O)c2ccco2)c2ccccc21 returned Sm TGR inh 21%, CHX counter 22, FBPA Giardia inh 0%, Shiga inhibitor 24*, TbPYK inhibitor -4% and LmPK inhibitor 4%.
For O=C1c2ccccc2C(=O)N1CCc1ccccn1 the results were Sm TGR inh -8%, CHX counter 16*, FBPA Giardia inh -3%, Shiga inhibitor 13, TbPYK inhibitor 1% and LmPK inhibitor -7%.
For CCOc1ccc(-c2nnc(-c3ccncc3)o2)cc1 the results were Sm TGR inh 2%, CHX counter 50*, FBPA Giardia inh -4%, Shiga inhibitor 126, TbPYK inhibitor -11% and LmPK inhibitor -10%.
Screening C/C(CC(=O)NC1CCCCCC1)=N\NC(=O)c1cnccn1 returned Sm TGR inh 4%, CHX counter 26*, FBPA Giardia inh -1%, Shiga inhibitor 46*, TbPYK inhibitor 1% and LmPK inhibitor 1%.
Screening CCOC(=O)c1ccc(-c2c(-c3ccccc3OC)sc3ccc(OC)cc23)cc1F returned TbPYK inhibitor 1%.
`Cc1ccc(S(=O)(=O)N2CCCC2C(=O)Nc2nc3ccccc3s2)cc1` (stereo not given) gave Sm TGR inh 0%, CHX counter 14*, FBPA Giardia inh -13%, Shiga inhibitor 7, TbPYK inhibitor -10% and LmPK inhibitor 3%.
Screening COc1ccccc1NC(=O)c1ccc(NC(=O)CSc2nc(N)cc(=O)[nH]2)cc1 returned Sm TGR inh -10% and TbPYK inhibitor -3%.
CC(C)c1ccc(NC(=O)C2CCCN(S(=O)(=O)c3cccc4nsnc34)C2)cc1 (stereo not given) was read as Sm TGR inh 18% and TbPYK inhibitor -1%.
Screening COc1ccc(CCCO[C@@H](Cn2ccnc2)c2ccc(OC)cc2)cc1 returned FBPA Giardia inh -2%.
For CCOc1ccc(C(=O)NCC(=O)NCC(c2cccs2)N2CCOCC2)cc1 (stereo not given) the results were Sm TGR inh -24% and TbPYK inhibitor 1%.
For O=C(COc1ccc(-c2nnco2)cc1)NCc1ccccc1Cl the results were Sm TGR inh -4%, CHX counter 0, FBPA Giardia inh 3%, Shiga inhibitor 1, TbPYK inhibitor -2% and LmPK inhibitor -8%.
`Cc1ccc(C)c(OCc2cc(C(=O)N3C[C@@H](C)O[C@@H](C)C3)no2)c1` gave Sm TGR inh -23%, CHX counter 48*, Shiga inhibitor 87*, TbPYK inhibitor 4% and LmPK inhibitor -3%.
Cc1ccc(-c2nc(CN3CCN(C(=O)C4CCCO4)CC3)cs2)cc1 (stereo not given) was read as Sm TGR inh -1%, CHX counter 14*, Shiga inhibitor 2, TbPYK inhibitor -6% and LmPK inhibitor 1%.
O=C(NN=C1CCCCCCC1)C(=O)NC1CCCCC1 was read as Sm TGR inh inconclusive, CHX counter 0, FBPA Giardia inh -3%, Shiga inhibitor -19, TbPYK inhibitor -8% and LmPK inhibitor 2%.
